Test results taken from the supplement of paper PMC12494721.
Where a name gives a salt, the structure may show the parent alone.

Tests used:
Conditions in all cases: incubation time: 27 h, anaerobic, 37 °C;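 for the amine columns active = adjusted P below 0.05 in both replicates with a change the same way and a mean fold change under 0.8 or over 1.25; inactive = the rest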
[1] = system: Clostridium sporogenes DSM 1664; experiment: growth (OD595) fold change vs plate DMSO controls (fold change (ratio)); higher = more growth
How it was run: (§1)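 The 96-well mGAM cultures had been kept anaerobic for 27 h at 37 °C before being shaken and read at 595 nm. Blank subtraction, compound background correction with 20 µM compound solutions in water, and a calibration factor of 5 turned the readings into OD. Growth is given as the fold change versus the median of plate DMSO controls. Fold changes above 1.5 were set to NA, and the values are means of 2 biological replicates.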

[2] = system: Escherichia coli IAI1; experiment: as above
How it was run: as §1

[3] = system: Klebsiella aerogenes DSM 30053; experiment: as above
How it was run: as §1

[4] = system: Ruminococcus gnavus DSM 108212; experiment: as above
How it was run: as §1

[5] = system: Klebsiella aerogenes DSM 30053; experiment: fold change of Histamine concentration vs plate DMSO controls (fold change (ratio)); higher = more amine produced, active = hit call of the paper (significant change in both replicates, either direction)
How it was run: (§2)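 Anaerobic mGAM cultures of four gut bacterial strains were grown at 37 °C for 27 h in 80 µL wells, starting at OD 0.1 before 1:1 dilution. Compounds were at 20 µM final (sweeteners 50 µM). Whole cultures were extracted with cold acetonitrile/methanol containing 0.1% formic acid and centrifuged. Amines were quantified by LC–triple-quadrupole MS (dynamic MRM) against external calibration curves and drift-corrected within batch. Each value is the fold change versus plate DMSO controls, averaged over 2 biological replicates.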

[6] = system: Clostridium sporogenes DSM 1664; experiment: fold change of Tryptamine concentration vs plate DMSO controls (fold change (ratio)); higher = more amine produced, active = hit call of the paper (significant change in both replicates, either direction)
How it was run: as §2

[7] = system: Ruminococcus gnavus DSM 108212; experiment: as above
How it was run: as §2

[8] = system: Escherichia coli IAI1; experiment: fold change of Putrescine concentration vs plate DMSO controls (fold change (ratio)); higher = more amine produced, active = hit call of the paper (significant change in both replicates, either direction)
How it was run: as §2

[9] = system: Klebsiella aerogenes DSM 30053; experiment: as above
How it was run: as §2

[10] = system: Escherichia coli IAI1; experiment: fold change of Cadaverine concentration vs plate DMSO controls (fold change (ratio)); higher = more amine produced, active = hit call of the paper (significant change in both replicates, either direction)
How it was run: as §2

[11] = system: Klebsiella aerogenes DSM 30053; experiment: as above
How it was run: as §2

[12] = system: Ruminococcus gnavus DSM 108212; experiment: fold change of 2-Phenylethylamine concentration vs plate DMSO controls (fold change (ratio)); higher = more amine produced, active = hit call of the paper (significant change in both replicates, either direction)
How it was run: as §2

| SMILES | growth [1] | growth [2] | growth [3] | growth [4] | fold change of Histamine concentration [5] | fold change of Tryptamine concentration [6] | fold change of Tryptamine concentration [7] | fold change of Putrescine concentration [8] | fold change of Putrescine concentration [9] | fold change of Cadaverine concentration [10] | fold change of Cadaverine concentration [11] | fold change of 2-Phenylethylamine concentration [12] |
| --- | --- | --- | --- | --- | --- | --- | --- | --- | --- | --- | --- | --- |
| CC[N+](CC)(CC)CCOc1cccc(OCC[N+](CC)(CC)CC)c1OCC[N+](CC)(CC)CC [Gallamine triethiodide] (20 µM) | 1.09 | 1.02 | 1.05 | 0.905 | 0.862 (inactive) | 1.12 (inactive) | 1.09 (inactive) | 1.06 (inactive) | 0.945 (inactive) | 0.947 (inactive) | 1.04 (inactive) | 1.06 (inactive) |
| CC=CC1=C(C(=O)O)N2C(=O)[C@@H](NC(=O)[C@H](N)c3ccc(O)cc3)[C@H]2SC1 [Cefprozil] (20 µM) | 0.404 | 1.01 | 0.983 | 0.5 | 1.06 (inactive) | 0.324 (active) | 0.637 (inactive) | 0.914 (inactive) | 1.02 (inactive) | 0.955 (inactive) | 1.02 (inactive) | 0.843 (inactive) |
| C[C@H](O)C(=O)Nc1c(I)c(C(=O)NC(CO)CO)c(I)c(C(=O)NC(CO)CO)c1I [Iopamidol] (20 µM) | 1.2 | 1.02 | 1.05 | 1.25 | 1.04 (inactive) | 1.03 (inactive) | 1.07 (inactive) | 0.979 (inactive) | 0.995 (inactive) | 0.999 (inactive) | 1.01 (inactive) | 1.05 (inactive) |
| CN1CCN(C(c2ccccc2)c2ccccc2)CC1 [Cyclizine hydrochloride] (20 µM) | 0.981 | 0.984 | 0.972 | 1.16 | 1.07 (inactive) | 0.968 (inactive) | 0.996 (inactive) | 1 (inactive) | 1 (inactive) | 1.02 (inactive) | 0.987 (inactive) | 1.03 (inactive) |
| Cc1ccsc1/C=C/C1=NCCCN1C [Morantel tartrate] (20 µM) | 1.2 | 1.07 | 1.08 | 1.08 | 0.92 (inactive) | 0.936 (inactive) | 0.918 (inactive) | 1.01 (inactive) | 1 (inactive) | 1.03 (inactive) | 1.01 (inactive) | 0.957 (inactive) |
| C[C@]12CC[C@@H]3c4ccc(O)cc4CC[C@H]3[C@@H]1CCC2=O [Estrone] (20 µM) | 1.03 | 1.02 | 1.03 | 1.01 | 1.07 (inactive) | 1.06 (inactive) | 0.894 (inactive) | 1.04 (inactive) | 1.02 (inactive) | 1.02 (inactive) | 1.01 (inactive) | 0.884 (inactive) |
| Nc1ccn([C@H]2CC[C@@H](CO)O2)c(=O)n1 [Zalcitabine] (20 µM) | 1.05 | 1.04 | 0.995 | 0.997 | 1.03 (inactive) | 1.02 (inactive) | 1.04 (inactive) | 1.09 (inactive) | 0.978 (inactive) | 0.975 (inactive) | 0.997 (inactive) | 1.02 (inactive) |
| C[C@@H]1O[C@@H](O[C@H]2[C@H](Oc3cc(O)c(C(=O)CCc4ccc(O)cc4)c(O)c3)O[C@H](CO)[C@@H](O)[C@@H]2O)[C@H](O)[C@H](O)[C@H]1O [Naringin Dihydrochalcone] (50 µM) | 1.1 | 0.965 | 1.05 | 1.2 | 0.958 (inactive) | 0.968 (inactive) | 1 (inactive) | 0.983 (inactive) | 0.996 (inactive) | 1.13 (inactive) | 1.01 (inactive) | 0.966 (inactive) |
| CCN(CC)C(=S)SSC(=S)N(CC)CC [Disulfiram] (20 µM) | 1.03 | 0.988 | 0.991 | 1.38 | 1.06 (inactive) | 0.992 (inactive) | 1 (inactive) | 1.09 (inactive) | 1.03 (inactive) | 0.969 (inactive) | 1 (inactive) | 0.955 (inactive) |
| CCCCCCCCc1c(CC)nc2ncnn2c1N (20 µM) | 1.11 | 1.05 | 1.04 | 1.16 | 0.991 (inactive) | 1.03 (inactive) | 0.997 (inactive) | 1.01 (inactive) | 1.01 (inactive) | 1.04 (inactive) | 1.01 (inactive) | 0.968 (inactive) |
| COc1ccc(C2CNC(=O)C2)cc1OC1CCCC1 (stereo not drawn) [Rolipram] (20 µM) | 0.936 | 0.98 | 1.03 | 0.936 | 0.951 (inactive) | 1.03 (inactive) | 1.03 (inactive) | 0.954 (inactive) | 0.989 (inactive) | 0.984 (inactive) | 1 (inactive) | 1.06 (inactive) |
| CNCCC(Oc1ccccc1OC)c1ccccc1 (stereo not drawn) [Nisoxetine hydrochloride] (20 µM) | 0.994 | 0.74 | 0.914 | 0.975 | 1.02 (inactive) | 0.993 (inactive) | 1.01 (inactive) | 0.707 (inactive) | 0.978 (inactive) | 1.18 (inactive) | 0.983 (inactive) | 0.92 (inactive) |
| CC(C)(Oc1ccc(Cl)cc1)C(=O)O [Clofibric acid] (20 µM) | 1.11 | 0.983 | 1.02 | 0.96 | 1.12 (inactive) | 0.982 (inactive) | 1 (inactive) | 0.957 (inactive) | 1.02 (inactive) | 1 (inactive) | 0.982 (inactive) | 1 (inactive) |
| CCOCC(O)COc1ccc(NC(=O)CC[S+](C)C)cc1 (stereo not drawn) [Suplatast Tosylate] (20 µM) | 0.999 | 1.04 | 0.988 | 1 | 1.03 (inactive) | 1.01 (inactive) | 0.978 (inactive) | 1.04 (inactive) | 1.02 (inactive) | 0.989 (inactive) | 0.991 (inactive) | 0.909 (inactive) |
| NC(=O)c1cn(Cc2c(F)cccc2F)nn1 [Rufinamide] (20 µM) | 0.904 | 0.974 | 1.01 | 0.922 | 0.998 (inactive) | 0.969 (inactive) | 1.02 (inactive) | 0.999 (inactive) | 0.995 (inactive) | 0.98 (inactive) | 0.985 (inactive) | 1.02 (inactive) |
| CC[C@H]1OC(=O)[C@H](C)[C@@H](O[C@H]2C[C@@](C)(OC)[C@@H](O)[C@H](C)O2)[C@H](C)[C@@H](O[C@@H]2O[C@H](C)C[C@H](N(C)C)[C@H]2O)[C@](C)(O)C[C@@H](C)CN(C)[C@H](C)[C@@H](O)[C@]1(C)O [Azithromycin] (20 µM) | 0 | 0.212 | 0.39 | 0.162 | 0.0612 (active) | 0.0425 (active) | 0.0983 (active) | 0.366 (inactive) | 0.425 (active) | 0.633 (active) | 0.99 (inactive) | 0.115 (active) |
| CCOc1cc(N)c(Cl)cc1C(=O)NCC1CN(Cc2ccc(F)cc2)CCO1 (stereo not drawn) [Mosapride] (20 µM) | 1.14 | 0.963 | 0.978 | 1.08 | 1.05 (inactive) | 1.03 (inactive) | 0.938 (inactive) | 0.985 (inactive) | 1.02 (inactive) | 0.998 (inactive) | 0.992 (inactive) | 0.936 (inactive) |
| c1cc2ccc3ccc4ccc5cccc6c(c1)c2c3c4c56 [Benzo-[g,h,i]perylene] (20 µM) | 0.921 | 1.01 | 1.06 | 1.05 | 1.04 (inactive) | 1.02 (inactive) | 0.905 (inactive) | 1.04 (inactive) | 1.01 (inactive) | 1 (inactive) | 0.976 (inactive) | 0.88 (inactive) |
| COC(=O)C1=C(C)NC(C)=C(C(=O)OC)C1c1ccccc1[N+](=O)[O-] [Nifedipine] (20 µM) | 1.07 | 1.12 | 0.991 | 0.883 | 1.05 (inactive) | 1.02 (inactive) | 1 (inactive) | 1.05 (inactive) | 1.01 (inactive) | 0.955 (inactive) | 1 (inactive) | 0.92 (inactive) |
| C=C1C[C@@]23CC[C@H]4[C@@](C)(CCC[C@@]4(C)C(=O)O[C@@H]4O[C@H](CO)[C@@H](O)[C@H](O)[C@H]4O)[C@@H]2CC[C@]1(O[C@@H]1O[C@H](CO)[C@@H](O)[C@H](O)[C@H]1O)C3 [Rubusoside] (50 µM) | 1.1 | 1 | 0.969 | 1.01 | 1.01 (inactive) | 1 (inactive) | 0.989 (inactive) | 1.05 (inactive) | 1.01 (inactive) | 1.02 (inactive) | 0.991 (inactive) | 0.981 (inactive) |
| N=C(N=C(N)N)N1CCOCC1 [Moroxidine hydrochloride] (20 µM) | 0.931 | 1.05 | 1 | 1.39 | 1.11 (inactive) | 0.987 (inactive) | 1.18 (inactive) | 0.989 (inactive) | 1.06 (inactive) | 0.916 (inactive) | 1.09 (inactive) | 1.34 (active) |
| CCN(CCCCOC(=O)c1ccc(OC)c(OC)c1)C(C)Cc1ccc(OC)cc1 (stereo not drawn) [Mebeverine hydrochloride] (20 µM) | 0.955 | 1.25 | 0.995 | 0.632 | 0.903 (inactive) | 1.01 (inactive) | 0.985 (inactive) | 1.15 (inactive) | 1.05 (inactive) | 1.04 (inactive) | 1.02 (inactive) | 1.01 (inactive) |
| Clc1ccccc1C(c1ccccc1)(c1ccccc1)n1ccnc1 [Clotrimazole] (20 µM) | 0.97 | 0.974 | 0.998 | 0.513 | 0.999 (inactive) | 0.977 (inactive) | 0.887 (inactive) | 0.997 (inactive) | 1.02 (inactive) | 0.955 (inactive) | 1.01 (inactive) | 0.929 (inactive) |
| O=C(NCc1ncc(C(F)(F)F)cc1Cl)c1c(Cl)cccc1Cl (20 µM) | 1 | 0.98 | 1 | 1.03 | 1.01 (inactive) | 0.989 (inactive) | 1.01 (inactive) | 1.01 (inactive) | 1.02 (inactive) | 1.01 (inactive) | 1.01 (inactive) | 0.956 (inactive) |
